sEH act = activators of human soluble epoxide hydrolase; 91,000 tested, 0.04% active; P34913; purified human sEH enzymatic activity, activator screen; AID 717; activation, % at 2 µM; in the data active means activation above about 37%
CYP2C9 act = increases human cytochrome P450 2C9 activity | P11712 | recombinant CYP2C9, luciferin-H conversion, luminescence; stronger effect = higher value; factor 1 = untreated enzyme, 0 = blocked | activation factor at 5 µM | 96,000 tested, 1.4% active;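 active means activation factor of 2 or more for CYP2C9 at a 5 µM dose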;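 further: 0 = sulfaphenazole-blocked wells and 1 = vehicle-only wells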
Target sequence (P11712 whole entry, looked up): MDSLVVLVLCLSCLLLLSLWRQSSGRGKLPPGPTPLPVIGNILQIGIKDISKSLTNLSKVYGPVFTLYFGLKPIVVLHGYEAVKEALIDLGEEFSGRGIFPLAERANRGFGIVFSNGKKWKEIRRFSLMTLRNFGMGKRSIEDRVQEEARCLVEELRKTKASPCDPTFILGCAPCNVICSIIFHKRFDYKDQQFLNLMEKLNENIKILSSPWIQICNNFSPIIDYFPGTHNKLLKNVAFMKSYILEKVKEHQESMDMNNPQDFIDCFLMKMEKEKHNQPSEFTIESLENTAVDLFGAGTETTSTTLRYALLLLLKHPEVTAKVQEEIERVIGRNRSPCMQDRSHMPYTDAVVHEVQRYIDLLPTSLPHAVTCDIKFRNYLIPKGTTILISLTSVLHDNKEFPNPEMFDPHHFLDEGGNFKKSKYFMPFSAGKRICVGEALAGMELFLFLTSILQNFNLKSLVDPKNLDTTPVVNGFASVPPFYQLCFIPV
CYP2C9 inhib = inhibitors of human CYP2C9; 96,000 tested, 20% active; CYP2C9 Supersomes, luciferin-H conversion, luminescence; inhibition, % at 5 µM; AID 777; P11712;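 active means blocking of liver enzyme CYP2C9 beyond about 50% at 5 µM, limit read from the data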
CYP2C19 inh = blocks human cytochrome P450 2C19; P33261; CYP2C19 Supersomes, luciferin-H EGE luminescence, 30 min; inhibition, % at 5 µM; 96,000 tested, 21% active; AID 778;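 active means CYP2C19 inhibition above a set limit at 5 µM in the primary screen, cut at about 50% in these data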;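 further: plate controls were negative control wells for no effect and 2.5 mM tranylcypromine positive control for full effect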
sEH inh = blocks human soluble epoxide hydrolase activity. P34913. recombinant human sEH enzymatic activity assay. inhibition, % at 2 µM. 91,000 tested, 0.34% active. AID 707; in the data active means inhibition above about 80%
CYP2C19 act = activators of human cytochrome P450 2C19; recombinant CYP2C19, luciferin-H EGE luminescence; stronger effect = higher value; 0 = fully inhibited enzyme, 1 = untreated enzyme; P33261; 96,000 tested, under 10 active; activation factor at 5 µM;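 active means activation factor of at least 2 at 5 µM in the primary screen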;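 further: 0 = wells with 2.5 mM tranylcypromine and 1 = vehicle-only wells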
An asterisk follows results filed as active; . = no result given. The list is not random: actives were taken first. Their share in the collection is about 27%.

SMILES	sEH act	CYP2C9 act	CYP2C9 inhib	CYP2C19 inh	sEH inh	CYP2C19 act
COc1ccc(OC)c(CNc2ccc(F)c(Cl)c2)c1	6	0.4	58*	30	-3	0.7
Cc1sc2ncnc(NCC3(N4CCOCC4)CCCCC3)c2c1C	5	0.4	60*	30	-2	0.7
O=C(CN1CCOCC1)Nc1cccc(Cl)c1Cl	-6	1.3	-30	78*	7	0.2
CCOc1ccc(S(=O)(=O)NCCSCc2ccco2)cc1	-13	1	-3	42	13	0.6
CCCOc1ccc(C2C(C(=O)OC)=C(C)N=C3SCCC(=O)N32)cc1OCC (centres undefined)	7	0.6	38	23	-4	0.8
CCn1c(SCC(=O)Nc2ccccc2C)nnc1-c1ccccc1O	9	0.5	51*	57*	-4	0.4
CCOC(=O)c1c(C)nc2sc(C(=O)Nc3ccccc3)c(N)c2c1-c1ccc(OC)cc1	6	0.2	82*	76*	-4	0.2
O=C(COC(=O)c1cc([N+](=O)[O-])ccc1NCc1ccccc1)NC1CCCc2ccccc21 (centres undefined)	-17	0.3	69*	20	18	0.8
CCOC(=O)C1=C(c2cccc(F)c2)NC(=S)NC1C (centres undefined)	-4	0.9	6	72*	6	0.3
COCC(C)NC(=O)COc1ccc(Cl)cc1Cl (centres undefined)	10	.	.	.	-11	.
COC(=O)c1ccccc1NC(=O)CN1CCC(C(=O)c2ccc3c(c2)OCCO3)CC1	-12	0.2	78*	81*	10	0.2
CCCCn1nnnc1NCc1ccc(OC)c(OC)c1OC	1	0.7	32	70*	-3	0.3
Cc1nc2nc(SCC(=O)C(C)(C)C)[nH]c2cc1Br	-16	0.8	17	30	15	0.7
Cc1nc2c(C#N)c(C)[nH]n2c(=O)c1Cc1ccccc1	-4	0.4	63*	-9	3	1.1
CCCCC(=O)Nc1cccc(NC(=O)CC)c1	-4	1	-2	11	5	0.9
CCOc1ccc(S(=O)(=O)NCCOC)cc1C	-5	3*	-198	89*	7	0.1
CCn1c(=N)c(C(N)=O)cc2c(=O)n3cccc(C)c3nc21	-2	.	.	.	4	.
CC1(C)CC(=O)c2c(oc3cc(O)c(O)cc23)C1	-9	3.2*	-216	2	8	1
CCCCCC(=O)Nc1cc2[nH]c(=O)cc(COC)c2cc1C	-8	0.9	14	0	10	1
